Growth data for 40 molecules are collected here from PubChem BioAssay (NCI).

This is part of a sample that, as a whole, favours compounds with a hit. Of some 83,000 tested, about 20% had one in any assay.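 The endpoint reported here, percent growth, reads 100 for growth as untreated, 0 for no net growth and -100 for all cells dead.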 Values without a mark were called inactive. The source made the active and inactive calls. The calls were made as follows: active = growth percent below 10; inactive = the rest.

The subject of the assay is MDA-MB-468 breast. As to the kind of experiment: NCI-60 one-dose screen, 48 h (100 = growth as untreated, 0 = no growth, -100 = all killed). Particulars: 10 µM unless noted.
Consider `COc1cc2c(cc1NC(=O)C(F)(F)F)-c1ccc(NC(=O)C(F)(F)F)cc1C2`, for which the growth is 58%.

`Nc1ccc(Cl)cn1`: the growth was 102%. In the case of `O=C(NCCCN1CCC(N2CCCCC2)CC1)C1=Cc2cc(Br)ccc2OC1` it was 45.6%; in that of `Fc1cnccc1-c1nc2ccc3[nH]ncc3c2c2c1CCCC2`, 1.78% (active). Take `COc1cc(/C=C\c2cc(OC)c(OC)c(OC)c2)cc(N)c1OC`: the growth is 58.4%. With `Cc1nc(N)sc1Sc1nc2ccc(Cl)cc2c(=O)n1-c1ccc(Oc2ccccc2)cc1`, the growth is 76.6%.

`CCN(CC)c1ccc2cc(NC(=O)OCCNC(=O)CCNC(=O)[C@H](CC(C)C)NC(=O)C(C)(C)NC(=O)C(C)(C)NC(=O)[C@H](CC(C)C)NC(=O)CCNC(=O)C(C)(C)NC(=O)[C@H](CC(C)C)NC(=O)CCNC(=O)[C@@](C)(CC)NC(=O)[C@H](C)NC(=O)CCNC(=O)C(C)(C)NC(=O)[C@H](C)NC(=O)[C@@H]3CCCN3C(=O)[C@@](C)(CC)NC(=O)[C@H](Cc3ccccc3)NC(=O)C3CCCN3C(=O)C(C)(C)NC(=O)C3CCCN3C(=O)C(C)(C)NC(C)=O)c(=O)oc2c1` (stereo not given in full): the growth is -83% (active).

On to `Nc1c(C(=O)Nc2ccccn2)sc2nc3c(cc12)C(=O)CCC3`, for which the growth was 7.45% (active).

On to `C[C@H]1[C@H](OC(=O)CCC(=O)O)O[C@@H]2O[C@]3(C)CC[C@H]4[C@H](C)CC[C@@H]1[C@@]24OO3`, for which the growth was 29.1%. In the case of `N#CC1=CC2CN(Cc3ccccc3)C1C1C(=O)N(c3ccccc3)C(=O)C21` (stereo not given) it was 93.8%; in that of `CCCCCCCCCCCCCCCCCC1OCC(COC(=O)O[C@]2(CC)C(=O)OCc3c2cc2n(c3=O)Cc3cc4ccccc4nc3-2)O1` (stereo not given in full), 69.9%; in that of `COc1ccc(-c2cc(-c3cccnc3)nc(S(=O)(=O)CC(=O)Nc3ccc(C)cc3)c2C#N)cc1OC`, 96%.

For `Clc1ccc2c(c1)C[C@H]1C[C@@H](c3cccs3)N2O1`, the growth is 106%. Regarding `C=CCn1c(SCC(=O)Nc2ccc(C(=O)/C=C/c3ccc(Cl)cc3)cc2)nnc1-c1ccccc1`, the growth is 101%. The result for `COc1ccc(C(=O)CC#N)cc1` reads 103%. In the case of `Nc1ncnc2c1ncn2C1OC(COC(c2ccccc2)(c2ccccc2)c2ccccc2)C(O)C1O` (stereo not given) it was 89%.

Regarding `CC(=O)Oc1ccc(Nc2c3ccccc3nc3ccccc23)cc1`, the growth is -25.6% (active).

Consider `CC(C)NC(=O)c1cc(-c2ccc(NC(=O)Nc3ccc(F)c(C(F)(F)F)c3)cc2)nc2cccnc12`, for which the growth was 81.4%.

Turning to `CCn1c(C)nc([N+](=O)[O-])c1Sc1nc(N)nc2nc[nH]c12`, the growth was -11.2% (active). In the case of `CCC(C)C1NC(=O)C(CC(C)C)NC(=O)C(C)NC(=O)C(C(C)C)NC(=O)C(CCCCN)NC(=O)C(CC(C)C)NC(=O)C(C(C)C)NC(=O)[C@H](C)NC(=O)C(C(C)CC)NC(=O)C(CCCN=C(N)N)NC(=O)C(CCCCN)NC(=O)C(CCCN=C(N)N)NC(=O)C(CCCCN)NC(=O)C([C@H](C)CC)NC(=O)C(CCCCN)NC1=O` (stereo not given in full) it was -4.06% (active); in that of `O=C1OCC2=C1C(c1ccccc1)c1cc3c(cc1N2CCO)OCCO3` (stereo not given), -63.7% (active); in that of `Nc1ncn([C@@H]2O[C@H](CO)[C@@H](O)[C@H]2O)c(=O)n1`, 33.2%.

Turning to `COc1cc(/C=C/C(=O)c2nc3cc(F)ccc3nc2C)cc(OC)c1OC`, the growth is 23.6%.

`COc1ccc(-c2nc(/C=C3/C(=O)Nc4ccc(F)cc43)c3ccccn23)cc1`: the growth was 105%. The result for `COc1ccc2[nH]c(O)c(/C=c3/cc4c(c(-c5ccc(F)c(OC)c5)n3)=Nc3ccccc3-4)c2c1` reads -70.4% (active). In the case of `CC1CCC2C(C)(C)C3CC12CC1OC13C` (stereo not given) it was 99.8%; in that of `O=S(=O)(NC1CC2CCC1C2)c1ccc2c(c1)C(=NO)c1cc(S(=O)(=O)NC3CC4CCC3C4)ccc1-2` (stereo not given), -61.9% (active).

Turning to `O=[N+]([O-])c1ccc(-c2cc3c(Nc4ccc(OCc5cccc(Cl)c5)c(Cl)c4)ncnc3s2)cc1`, the growth is 56.2%. In the case of `COCCCNCC(=O)Nc1c(C)cccc1C` it was 112%; in that of `CCN(CC)CCCC(C)NCC(=O)NC(c1ccc2c(c1)OCO2)c1cc(Cl)c2cccnc2c1O` (stereo not given), 16.6%. For `O=C(NCCCNS(=O)(=O)c1ccc(Cl)cc1)Nc1ccc(-n2cc(-c3ccncc3)c(-c3ccc(Cl)c(O)c3)n2)cc1`, the growth is 47.6%. For `C=C1CC/C=C(\C)C(=O)C[C@@H]2[C@@H]1CC2(C)C`, the growth is 79.1%.

`O=C(Nc1ccc2c(O)cc(S(=O)(=O)O)cc2c1)c1ccc([N+](=O)[O-])cc1`: the growth was 95.4%. Consider `NC(=O)CC1(O)C=C(Br)C(=O)C(Br)=C1`, for which the growth was -9.32% (active). The result for `O=[N+]([O-])c1ccc(Sc2ccncn2)c([N+](=O)[O-])c1` reads 24%; that for `COc1ccc(Cl)cc1NC(=O)C(Br)C(Br)C(=O)O` (stereo not given), -79% (active); that for `C=C1[C@@H](O)C[C@H]2C(C)(C)C[C@H](Cl)C[C@]2(C)[C@H]1C[C@H](O)[C@H]1CC(=O)NC1=O`, -47.5% (active). Consider `Cc1ccccc1NC(=O)N/C(N)=N/c1nc2ccccc2s1`, for which the growth is 1.56% (active). Take `Cc1occc1-c1nc2s/c(=C\c3cn(-c4ccccc4)nc3-c3ccccc3)c(=O)n2n1`: the growth is 89.8%. Take `CCCCCCCCCCCCCC(=O)Oc1ccc[nH]c1=O`: the growth was 89.4%.
